# Measurements taken from PubChem BioAssay (Tox21).
# Records with an inconclusive call do not appear. A call without a number means that no potency is given here. Activity calls are given as the source filed them. Unless noted, the call rests on the fitted dose curve; in most records, active means well fitted curve in the direction sought with a large enough effect in the repeat runs; inconclusive means weak or mixed curves; inactive means no such curve, though single readings can be large; an effect the other way counts as inactive or inconclusive.
# Tests used:
# [1] = qHTS assay to identify small molecule antagonists of the estrogen related receptor (ERR) signaling pathway from Tox21 library - cell viability counter screen (AID 1224834); further: nearly all actives have a fitted effect of over 30% in size; further: potency means the concentration at half of the fitted maximal effect
# Outline: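 Viability readout (CellTiter-Fluor fluorescence, 30 min at 37 C) multiplexed with the ERR assay; cells treated 17.5 h at 37 C with compounds delivered in DMSO.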
# [2] = molecular target: Luciferin 4-monooxygenase (Photinus pyralis) (UniProt P08659); assay: qHTS assay to identify small molecule inhibitors of firefly luciferase (AID 1224835); further: nearly all actives have a fitted effect of over 25% in size; further: potency means the concentration at half of the fitted maximal effect
# Luciferin 4-monooxygenase (Photinus pyralis), sequence (P08659 whole entry, looked up): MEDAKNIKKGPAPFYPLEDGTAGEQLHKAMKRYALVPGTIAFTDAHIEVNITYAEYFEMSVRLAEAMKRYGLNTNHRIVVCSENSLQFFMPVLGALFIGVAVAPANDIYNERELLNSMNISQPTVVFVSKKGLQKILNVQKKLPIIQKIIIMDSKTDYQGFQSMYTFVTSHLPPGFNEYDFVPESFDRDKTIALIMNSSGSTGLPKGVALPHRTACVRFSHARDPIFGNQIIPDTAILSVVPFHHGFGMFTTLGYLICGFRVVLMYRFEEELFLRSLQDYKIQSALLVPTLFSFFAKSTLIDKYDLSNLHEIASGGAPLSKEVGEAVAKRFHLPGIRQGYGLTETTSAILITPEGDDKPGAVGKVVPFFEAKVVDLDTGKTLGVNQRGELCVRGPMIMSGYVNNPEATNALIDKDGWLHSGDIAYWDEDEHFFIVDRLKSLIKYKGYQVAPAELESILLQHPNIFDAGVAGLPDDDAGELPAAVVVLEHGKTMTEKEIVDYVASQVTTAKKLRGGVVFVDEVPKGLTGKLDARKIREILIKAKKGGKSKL
# Outline: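 Quantitative HTS format; KM concentrations of both substrates. Purified P. pyralis FLuc activity quantified from luminescence images.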
# [3] = qHTS assay to identify small molecule agonists of the constitutive androstane receptor (CAR) signaling pathway - cell viability counter screen (AID 1224836); further: nearly all actives have a fitted effect of over 45% in size; further: potency means the concentration at half of the fitted maximal effect
# Outline: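 HepG2 cells stably carrying hCAR and a CYP2B6-2.2kb reporter were plated 4 h, then given compounds at 15 concentrations plus PK11195 (final 0.75 uM). After 23 h at 37 C, viability was read by CellTiter-Fluor fluorescence.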
# [4] = qHTS assay to identify small molecule antagonists of the constitutive androstane receptor (CAR) signaling pathway - cell viability counter screen (AID 1224837); further: nearly all actives have a fitted effect of over 45% in size; further: potency means the concentration at half of the fitted maximal effect
# Outline: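 Fluorescence from CellTiter-Fluor served as the viability signal. Human hepatoma HepG2 cells stably bearing hCAR and CYP2B6-2.2kb received compound plus CITCO (50 nM final) for 23 hr.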
# [5] = molecular target: Nuclear receptor subfamily 1 group I member 3 (Homo sapiens) (UniProt Q14994); assay: qHTS assay to identify small molecule antagonists of the constitutive androstane receptor (CAR) signaling pathway (AID 1224838); further: nearly all actives have a fitted effect of over 40% in size; further: potency means the concentration at half of the fitted maximal effect
# Nuclear receptor subfamily 1 group I member 3 (Homo sapiens), sequence (Q14994 whole entry, looked up): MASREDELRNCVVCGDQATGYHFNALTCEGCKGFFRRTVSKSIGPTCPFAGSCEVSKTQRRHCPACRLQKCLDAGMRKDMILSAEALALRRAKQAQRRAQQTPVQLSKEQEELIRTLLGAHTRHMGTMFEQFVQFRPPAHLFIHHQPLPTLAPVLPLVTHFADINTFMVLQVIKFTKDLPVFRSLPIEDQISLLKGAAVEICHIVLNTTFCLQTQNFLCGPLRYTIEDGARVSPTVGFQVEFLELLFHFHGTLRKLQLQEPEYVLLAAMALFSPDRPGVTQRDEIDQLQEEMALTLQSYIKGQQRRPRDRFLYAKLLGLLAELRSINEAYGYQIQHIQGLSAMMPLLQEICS
# Outline: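 Quantitative HTS in double-stable HepG2-CYP2B6-hCAR cells. After 4 h plating, cells get compound (15 concentrations) and CITCO at 50 nM final, incubate 24 h at 37 C, then ONE-Glo luminescence is read.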
# [6] = molecular target: Nuclear receptor subfamily 1 group I member 3 (Homo sapiens) (UniProt Q14994); assay: qHTS assay to identify small molecule agonists of the constitutive androstane receptor (CAR) signaling pathway (AID 1224839); further: nearly all actives have a fitted effect of over 15% in size; further: potency means the concentration at half of the fitted maximal effect
# Outline: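 HepG2 cells stably expressing hCAR and a CYP2B6-2.2kb luciferase reporter were treated with compounds at 15 concentrations plus 0.75 uM PK11195 (final) for 24 h at 37 C; luminescence was read after ONE-Glo addition.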
# [7] = qHTS assay to identify small molecule antagonists of the estrogen related receptor signaling pathway with the pleiotropic PPARgamma coactivator (PGC) from Tox21 10K library - cell viability counter screen (AID 1224840; active means well fitted cell-killing curve with a large enough effect in the repeat runs, not every such curve was filed as active; further: nearly all actives have a fitted effect of over 40% in size; further: potency means the concentration at half of the fitted maximal effect)
# Outline: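 Compounds in DMSO, alongside positive and negative controls, were pinned onto PGC/ERR cells (2,000 per well). Exposure lasted 17.5 hours at 37 C, followed by a 30-minute CellTiter-Fluor incubation and fluorescence reading.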
# [8] = qHTS assay to identify small molecule agonists of the estrogen related receptor signaling pathway with the pleiotropic PPARgamma coactivator (PGC) (AID 1224823)
# Outline: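 Cell-based luciferase assay in the NTP-supplied PGC/ERR line, 2,000 cells/well; 18 h compound exposure at 37 C, luminescence after One-Glo.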
# [9] = qHTS assay to identify small molecule agonists of the estrogen related receptor signaling pathway with the pleiotropic PPARgamma coactivator (PGC) from Tox21 10K library (AID 1224842); further: nearly all actives have a fitted effect of over 15% in size
# Outline: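 PGC/ERR reporter cells (NTP line) were seeded 2,000 per well, rested 6 h at 37 C/5% CO2, then pin-dosed with compounds in DMSO for 18 h at 37 C; luciferase read by One-Glo luminescence after 30 min at room temperature.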
# [10] = qHTS assay to identify small molecule antagonists of the estrogen related receptor signaling pathway with the pleiotropic PPARgamma coactivator (PGC) from Tox21 10K library (AID 1224841; call rule not given here; further: actives are mostly falling curves and most rising ones were filed inactive; nearly all actives have a fitted effect of over 50% in size; further: potency means the concentration at half of the fitted maximal effect)
# Outline: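 Compound exposure ran 18 hours at 37 C in PGC/ERR cells (2,000/well) that had first rested 6 hours in a 37 C/5% CO2 incubator. Luciferase activity was then detected with One-Glo after a 30-minute room-temperature step.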
SMILES,Potency [1],Potency [2],Potency [3],Potency [4],Potency [5],Potency [6],Potency [7],outcome [8],Potency [9],Potency [10]
N#CCCN(CCO)CCO,inactive,inactive,inactive,inactive,inactive,inactive,inactive,–,–,–
O=C1NCCN1CCO,inactive,inactive,inactive,inactive,inactive,inactive,inactive,–,–,–
CCCCN(CCN(CCCC)C(=O)N1CCOCC1)C(=O)N1CCOCC1,inactive,inactive,inactive,inactive,inactive,inactive,inactive,–,–,–
Cc1cc(C)c(N)cc1C,inactive,inactive,inactive,inactive,inactive,inactive,inactive,–,–,–
CC(=O)OCC[N+](C)(C)C,inactive,inactive,inactive,inactive,inactive,inactive,inactive,–,–,–
Brc1cc(Br)c(Oc2cc(Br)c(Br)cc2Br)cc1Br,inactive,inactive,inactive,inactive,inactive,inactive,inactive,–,–,–
O=C(CCc1ccc(O)cc1)c1c(O)cc(O)cc1O,–,72.6 µM (active),inactive,inactive,–,–,–,inactive,inactive,–
O=C(O)c1cccc(-c2noc(-c3ccccc3F)n2)c1,inactive,0.0087 µM (active),inactive,inactive,inactive,0.0075 µM (active),inactive,–,–,–
c1ccc2c(c1)CCc1ccccc1N2,inactive,63.6 µM (active),inactive,inactive,inactive,54.8 µM (active),inactive,–,–,–
CCCCCCC(C)(C)C(=O)O,inactive,inactive,inactive,inactive,inactive,inactive,inactive,–,inactive,inactive
Cc1ccc(CO)cc1,inactive,inactive,inactive,inactive,inactive,inactive,inactive,–,–,–
c1ccc(C[n+]2cccc3ccccc32)cc1,inactive,inactive,inactive,inactive,inactive,inactive,inactive,–,inactive,24.3 µM (active)
CO/N=C(/C(=O)N[C@@H]1C(=O)N2C(C(=O)O)=C(COC(N)=O)CS[C@H]12)c1ccco1,inactive,inactive,inactive,inactive,inactive,inactive,inactive,–,–,–
FC(F)(F)c1ccccc1Cl,inactive,inactive,inactive,inactive,inactive,inactive,inactive,–,inactive,inactive
CN1C(=O)c2ccccc2C1=O,inactive,inactive,–,inactive,inactive,inactive,inactive,inactive,inactive,–
CN1C[C@H](C(=O)N[C@]2(C)O[C@@]3(O)[C@@H]4CCCN4C(=O)[C@H](Cc4ccccc4)N3C2=O)C[C@@H]2c3cccc4[nH]cc(c34)C[C@H]21,26.6 µM (active),inactive,–,–,inactive,inactive,–,inactive,inactive,inactive
CC1(C)O[C@@H]2C[C@H]3[C@@H]4C[C@H](F)C5=CC(=O)C=C[C@]5(C)[C@H]4[C@@H](O)C[C@]3(C)[C@]2(C(=O)CO)O1,inactive,inactive,inactive,inactive,inactive,inactive,inactive,–,–,–
CC(C)COCC(CN(Cc1ccccc1)c1ccccc1)N1CCCC1 (stereo not drawn),26.6 µM (active),inactive,29.8 µM (active),29.8 µM (active),18.8 µM (active),inactive,29.8 µM (active),–,–,–
O=C(O)CCc1nc(-c2ccccc2)c(-c2ccccc2)o1,inactive,inactive,inactive,inactive,inactive,inactive,inactive,inactive,inactive,–
CCC=CC#N,inactive,inactive,inactive,inactive,inactive,inactive,inactive,–,–,–
CCC(C)COC(=O)CC(C)C (stereo not drawn),inactive,inactive,inactive,inactive,inactive,inactive,inactive,–,–,–
CC=C(Cl)Cl,inactive,inactive,inactive,inactive,inactive,inactive,inactive,–,–,–
C[C@H]1c2cccc(O)c2C(O)=C2C(=O)[C@]3(O)C(O)=C(C(N)=O)C(=O)[C@@H](N(C)C)[C@@H]3[C@@H](O)[C@@H]21,inactive,inactive,–,inactive,inactive,inactive,inactive,inactive,inactive,–
O=C(Nc1cccc2c(=O)cc(-c3nn[nH]n3)oc12)c1ccc(OCCCCc2ccccc2)cc1,inactive,27.5 µM (active),inactive,inactive,inactive,inactive,inactive,–,–,–
CCCC(C(=O)OCCN(CC)CC)(c1ccccc1)c1ccccc1,29.8 µM (active),inactive,inactive,–,inactive,11.9 µM (active),–,inactive,inactive,–
C1C[C@@H]2[C@H]3CC[C@H](C3)[C@@H]2C1,inactive,inactive,inactive,inactive,inactive,inactive,inactive,–,–,–
Cc1ccccc1S,inactive,inactive,inactive,inactive,inactive,inactive,inactive,–,–,–
OCCN1CCN(CCCN2c3ccccc3Sc3ccc(Cl)cc32)CC1,26.6 µM (active),inactive,29.8 µM (active),29.8 µM (active),–,inactive,–,inactive,–,–
